Test results from publication PMC5540273 (PLoS ONE, 2017).

How the values were obtained:
Conditions in all cases: concentration: 1 μM,replicates: in singlicate; n = 1
PIK3C2G = test system: PIK3C2G
PIK3CA = test system: PIK3CA
PIK3CB = test system: PIK3CB
PIK3CD = test system: PIK3CD
PIK3CG = test system: PIK3CG
PIK4CB = test system: T1, PIK4CB
T1 construct: gene PI4KB

PIKFYVE = test system: PIKFYVE
PIM1 = test system: PIM1
PIM2 = test system: PIM2
PIM3 = test system: PIM3
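Note: KINOMEscan kinase panel screen.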

SMILES	%Inh (PIK3C2G)	%Inh (PIK3CA)	%Inh (PIK3CB)	%Inh (PIK3CD)	%Inh (PIK3CG)	%Inh (PIK4CB)	%Inh (PIKFYVE)	%Inh (PIM1)	%Inh (PIM2)	%Inh (PIM3)
C[C@@H](Oc1cc(-n2cnc3cc(-c4cnn(C)c4)ccc32)sc1C(N)=O)c1ccccc1Cl [GSK580432]	0%	0%	0%	32%	24%	0%	61%	20%	0%	18%
C[C@@H]1CNc2c(sc3ccc4nc(-c5ccncc5)ccc4c23)C(=O)N1	2%	0%	0%	0%	0%	0%	52%	44%	69%	93.1%
CN1CCN(CCNc2nc3cc(Oc4ccc(NC(=O)Nc5cc(C(F)(F)F)ccc5F)cc4)ccc3[nH]2)CC1.Cl.Cl [GW768504]	0%	0%	0%	0%	0%	0%	0%	10%	2%	0%
CCN1CCN(CCCC(=O)Nc2n[nH]c3nc(-c4ccc(O)cc4)c(Br)cc23)CC1 [SB-731579]	16%	0%	0%	44%	6%	16%	14%	57%	89%	72%
Cc1cccc(-c2nc(Nc3ccncc3)c3sccc3n2)n1 [GW869641]	40%	33%	28%	46%	23%	31%	86%	27%	3%	13%
C[C@@H](Oc1cc(-n2cnc3ccc(-c4ccncc4)cc32)sc1C(N)=O)c1ccccc1Cl [GSK483724]	6%	53%	68%	87%	97.7%	79%	95.1%	46%	64%	23%
CCOC(=O)N1CCC(n2cnc(-c3ccc(F)cc3)c2-c2ccnc(N)n2)CC1 [SB-219952]	69%	15%	0%	16%	64%	59%	37%	9%	0%	1%
Cn1ccc2ncnc(Oc3ccc(NC(=O)Nc4cccc(C(F)(F)F)c4)c(F)c3)c21	0%	0%	0%	0%	0%	0%	13%	19%	0%	8%
COc1cccc(C2=C(Nc3cccc(Cl)c3)C(=O)NC2=O)c1 [SB-341556]	0%	1%	0%	0%	0%	10%	0%	9%	0%	0%
O=C(Nc1cccc(Oc2ccc3nccn3n2)c1)Nc1cccc(C(F)(F)F)c1	0%	0%	0%	5%	18%	0%	0%	0%	10%	0%
COc1cc(Nc2nccc(N3CCC(NC(=O)c4cccc(C#N)c4)C3)n2)cc(OC)c1OC (stereo not shown) [GSK1379751]	0%	0%	0%	0%	0%	3%	9%	0%	0%	0%
COC(=O)Nc1nc2cc(Oc3ccc(NC(=O)Nc4cc(C(F)(F)F)ccc4Cl)cc3)ccc2[nH]1.Cl [GW697465]	0%	0%	16%	4%	0%	0%	20%	30%	0%	22%
CN(c1ccccc1CNc1nc(Nc2ccc3c(c2)CC(=O)N3)ncc1C(F)(F)F)S(C)(=O)=O	0%	0%	0%	0%	0%	0%	38%	0%	0%	0%
NC(=O)c1ccc(-c2cc3ncnc(SCC(=O)O)c3s2)cc1	20%	0%	15%	0%	0%	0%	42%	7%	22%	22%
Cn1ccc2ncnc(Oc3ccc(NC(=O)Nc4cnn(C(C)(C)C)c4)c(Cl)c3)c21	8%	10%	0%	14%	7%	0%	0%	0%	7%	0%
Cn1ccc2ncnc(Oc3ccc(NC(=O)Nc4cc(C(C)(C)C)on4)c(Cl)c3)c21	48%	5%	8%	12%	4%	0%	19%	1%	0%	11%
CS(=O)(=O)Nc1ccc(-c2ccnc3[nH]ccc23)cc1 [GSK993273]	3%	0%	0%	8%	7%	10%	0%	28%	0%	12%

SMILES	%Inh (PIK3C2G)	%Inh (PIK3CA)	%Inh (PIK3CB)	%Inh (PIK3CD)	%Inh (PIK3CG)	%Inh (PIK4CB)	%Inh (PIKFYVE)	%Inh (PIM1)	%Inh (PIM2)	%Inh (PIM3)
CS(=O)c1ccc(-c2coc3ccc(-c4n[nH]c(=O)o4)cc23)cc1 (stereo not shown)	49%	46%	41%	35%	78%	43%	64%	87%	82%	84%
CNC(=O)c1ccccc1Nc1nc(Nc2cccc(CS(C)(=O)=O)c2)ncc1C.O=CO [GSK1520489]	0%	0%	0%	0%	20%	12%	0%	18%	0%	0%
O=C(Nc1cccc(C(F)(F)F)c1)c1cccc(Oc2ccc3nccn3n2)c1	13%	98.1%	0%	17%	94.2%	39%	0%	0%	7%	0%
Cn1ccc2ncnc(Oc3ccc(NC(=O)Nc4cncc(C(F)(F)F)c4)c(Cl)c3)c21	0%	0%	0%	0%	0%	0%	0%	3%	1%	0%
Cl.Nc1n[nH]c2cc(-c3ccccn3)ccc12 [GSK2189892]	0%	0%	0%	0%	0%	0%	0%	0%	0%	0%
N#Cc1cccc(C(=O)NC2CCN(c3ccnc(Nc4ccc(F)cc4)n3)C2)c1 (stereo not shown) [GSK1379708]	0%	0%	0%	0%	0%	0%	0%	0%	0%	0%
Cc1n[nH]c2cc(Nc3ccnc(Nc4cccc(CN5CCOCC5)c4)n3)ccc12 [GW682569]	0%	3%	7%	9%	6%	81%	23%	0%	0%	0%
COc1cc2nccc(Nc3ccc(Oc4ccccc4)cc3)c2cc1OC.Cl [GI261656]	0%	0%	0%	0%	0%	0%	5%	0%	0%	0%
Cl.Cl.NC[C@H](CC1CCCCC1)NC(=O)c1ccc(-c2ccnc3[nH]ccc23)s1 [GSK1581428]	0%	0%	0%	0%	0%	0%	0%	0%	0%	0%
COC(=O)c1cccc(NC(=O)NC2CCN(c3ccnc(Nc4cc(OC)c(OC)c(OC)c4)n3)C2)c1 (stereo not shown) [GSK1379767]	0%	0%	9%	35%	21%	47%	28%	17%	0%	0%
CCn1c(-c2nonc2N)nc2cncc(Br)c21 [SB-738004]	12%	0%	21%	34%	11%	5%	39%	89%	0%	62%
C[C@@H]1CCN(C(=O)N2CCCC2)C[C@@H]1N(C)c1ncnc2[nH]ccc12	0%	2%	26%	2%	14%	7%	3%	0%	0%	0%
Cn1ccc2ncnc(Oc3ccc(NC(=O)Nc4cccc(C(F)(F)F)c4)c(Cl)c3)c21	5%	0%	19%	0%	0%	0%	29%	12%	1%	15%
O=c1[nH]cc(-c2ccc(O)cc2)c2sc(-c3ccncc3)cc12 [GSK1033723]	20%	0%	13%	39%	7%	0%	0%	0%	13%	0%
COc1cccc(CNC(=O)NC2CCN(c3ccnc(Nc4cc(OC)c(OC)c(OC)c4)n3)C2)c1 (stereo not shown) [GSK1379765]	0%	0%	83%	35%	0%	67%	0%	0%	0%	0%
Cc1ccc2c(-c3ccnc(Nc4ccc(C(F)(F)F)cc4)n3)cnn2n1 [GW819776]	0%	2%	0%	0%	48%	33%	23%	10%	0%	0%
CN1CCN(CCCNc2nccc(-c3c(-c4ccc(F)cc4)nn4cc(C(N)=O)ccc34)n2)CC1 [GW622475]	0%	0%	0%	0%	0%	0%	94.2%	25%	0%	8%
